Source: PubChem (National Center for Advancing Translational Sciences (NCATS))
Sampled rows, rich in hits. Any-hit rate of the full collection: about 19%.
DT40 TDP1 CPT: DT40-hTDP1 cell growth loss with CPT; Potency, µM (titrated, usually from 46.2 µM), for inactives: top-dose activity change, negative = growth inhibition, hits mostly inhibitors; 420,000 compounds, 12% hits; chicken DT40 Tdp1-/-;hTDP1 cells + 20 nM CPT, ATP luminescence, 48 h; note: potency is the fitted concentration of half-maximal effect; % is set by controls: 0 for no effect and ±100 for the full control effect; nearly all actives have a fitted effect of over 55% in size
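Chicken DT40 Tdp1-/- cells complemented with human TDP1, 400 cells/well, exposed to compounds plus 20 nM camptothecin for at least 48 h at 37 C; viability read as ATP content by CellTiter-Glo luminescence.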
TDP1 block: inhibitors of human tyrosyl-DNA phosphodiesterase TDP1; Q9NUW8; recombinant TDP1, AlphaScreen DNA substrate cleavage; Potency, µM (top dose mostly 130 µM), for inactives: at the highest dose activity change, negative = inhibition, most hits filed as inhibitors; 350,000 compounds, 0.28% hits; AID 485290; note: potency is the fitted concentration of half-maximal effect; % is set by controls: 0 for no effect and ±100 for the full control effect; nearly all actives have a fitted effect of over 40% in size
Target sequence (Q9NUW8 whole entry, looked up): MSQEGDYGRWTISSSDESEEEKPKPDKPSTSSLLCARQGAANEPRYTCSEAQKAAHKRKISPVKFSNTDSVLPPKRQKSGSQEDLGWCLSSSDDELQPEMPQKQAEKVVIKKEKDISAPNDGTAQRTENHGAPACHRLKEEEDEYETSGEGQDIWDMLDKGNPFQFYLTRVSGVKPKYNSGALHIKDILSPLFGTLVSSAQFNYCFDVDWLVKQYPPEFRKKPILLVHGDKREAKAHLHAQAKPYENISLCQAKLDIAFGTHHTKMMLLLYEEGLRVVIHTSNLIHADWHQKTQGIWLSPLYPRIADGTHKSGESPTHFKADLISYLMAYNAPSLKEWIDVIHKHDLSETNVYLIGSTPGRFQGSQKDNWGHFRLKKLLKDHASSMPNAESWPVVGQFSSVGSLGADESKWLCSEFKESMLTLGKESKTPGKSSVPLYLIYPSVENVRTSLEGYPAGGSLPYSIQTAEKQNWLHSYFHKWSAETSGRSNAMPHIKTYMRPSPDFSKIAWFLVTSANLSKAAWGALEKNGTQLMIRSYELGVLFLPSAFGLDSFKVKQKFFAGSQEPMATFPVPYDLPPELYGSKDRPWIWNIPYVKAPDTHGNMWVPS
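Tdp1 1 nM final; 15 min RT w/ cpd; substrate 15 nM, 5 min; beads 10 ug/ml, 10 min; AlphaScreen read. Neg ctrl: no enzyme.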
HepG2 tox: counter-screen for TGF-b inhibitors: cytotoxicity in HepG2 cells; 410,000 compounds, 0.76% hits; AID 588856; HepG2 CAGA-GFP viability, ATP luminescence, 18 h; Potency, µM (doses to about 46.1 µM), for the others: at the top dose activity change, negative = cytotoxicity, actives largely listed as cytotoxic; note: potency is the fitted concentration of half-maximal effect
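HepG2 CAGA-GFP cells (1000/well, DMEM with 1% FBS) received compound, then TGF-beta at 500 pg/mL final, and were incubated 18 hours at 37 degrees C. Viability was read by CellTiter-Glo luminescence. Media-only wells were set as complete cell-killing and DMSO as no toxicity.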
TGFb inhibitor: inhibitors of TGF-b signaling; 410,000 compounds, 1.2% hits; HepG2 CAGA-GFP TGF-b/SMAD3 reporter, GFP fluorescence, 18 h; TGF-beta stimulated, 500 pg/mL final; Potency, µM (titrated, usually from 46.1 µM), for the others: at the highest dose activity, negative = inhibition, hits mostly inhibitors; AID 588855; note: potency is the fitted concentration of half-maximal effect; % is set by controls: 0 for no effect and ±100 for the full control effect; nearly all actives have a fitted effect of over 65% in size
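Read-out: total well GFP (ex488/em500-530) summed from mean per-cell fluorescence. Cells: HEPG2 CAGA-GFP, 1% FBS DMEM, 18 h at 37 degrees C with 500 pg/mL final TGF-beta. Unstimulated wells served as the full-inhibition control; stimulated DMSO wells = 0%.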
TDP1 cell noCPT: qHTS for Inhibitors of human tyrosyl-DNA phosphodiesterase 1 (TDP1): qHTS in cells in absence of CPT | DT40 Tdp1-/- hTDP1 cells, no CPT, ATP luminescence, 48 h | Potency, µM (top dose mostly 46.2 µM), for the others: top-dose activity change, negative = growth inhibition, hits mostly inhibitors | 420,000 compounds, 15% hits; note: potency is the fitted concentration of half-maximal effect; % is set by controls: 0 for no effect and ±100 for the full control effect; nearly all actives have a fitted effect of over 55% in size
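DT40 Tdp1-/-;hTDP1 cells, no CPT (DMSO vehicle only), 400 cells/well; compounds pin-transferred; ≥48 hr, 37 °C; CellTiter-Glo 30 min RT dark, luminescence read.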
IL1B secr inh: blocks inflammasome-driven IL-1 beta release | activity change, % at 57.5 µM | THP-1 LPS/ATP IL-1B secretion, AlphaLISA, 16 h; hits give low values | AID 743279 | 360,000 compounds, 4.7% hits; in the data active = activity change below about -50%; inconclusive = mostly about -30% to -49%; note: % is set by controls: 0 for no effect and ±100 for the full control effect
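Secreted IL-1B measured by AlphaLISA bead assay after 16 h compound exposure of THP-1 cells; compounds (final up to 57.5 uM) added 1 h before LPS (250 ng/mL) and ATP (1.25 mM) stimulation; lower signal means less secretion.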
* marks the source's active call; other numbers are inactive results; i = inactive; ? = inconclusive; . = no result shown; ! = a repeat was not active; [ ] = dose if it differs, or a comment. Unless noted, calls come from the whole dose curve; as a rule, active = well fitted curve in the direction sought with a large enough effect; inconclusive = small, poorly fitted or top-dose-only effect, or another doubt; inactive = no such curve, though single readings can be large; an effect the other way counts as inactive or inconclusive.

SMILES	DT40 TDP1 CPT	TDP1 block	HepG2 tox	TGFb inhibitor	TDP1 cell noCPT	IL1B secr inh
CNCC/C=C\c1cccnc1	-5%	-5%[56.1 µM]	.	.	-22%	.
O=C(Nc1ccccc1)N1CC[C@@]2(CCCNC2)C1	-14%	.	.	.	4%	.
C[C@H]1C(=O)O[C@H]2CCN3CC=C(COC(=O)[C@](C)(O)[C@@]1(C)O)C23 (stereo partly drawn)	-1%	13%[56.1 µM]	.	.	?	.
C[C@@]12C(=O)OC(=O)[C@]1(C)[C@H]1CC[C@@H]2O1	.	12%[21 µM]	.	.	.	.
COc1cc2c3cc1Oc1cc(ccc1O)C[C@@H]1c4c(cc(OC)c(O)c4Oc4cccc(c4)C[C@H]3N(C)CC2)CC[N+]1(C)C	.	5%[21 µM]	.	.	.	.
OCC[N+]12CCC(CC1)C(C(O)(c1ccccc1)c1ccccc1)C2 (stereo not drawn)	7%	3%	3%	13%	-1%	-17
O=C(CCl)NN=C(c1ccccc1)c1ccccc1	5.8µM*	8%	-1%	-3%	5.2µM*	-77*
O=[N+]([O-])c1cccc(NP(=O)(Oc2ccccc2)Oc2ccccc2)c1	?	.	-39%	?	?	-27
COc1cc(/C=C2/C(=O)NC(=O)N(c3ccccc3)C2=O)ccc1O	-5%	1%	0%	-1%	-19%	0
CCCOP(=O)(OCCC)c1nc(-c2ccccc2)oc1NCc1ccccc1	23µM*	-5%	-51%	?	?	-116*
O=C(Nc1ccc(Br)cc1C(=O)c1ccccc1Cl)c1ccc(Br)cc1	5%	1%[12.3 µM]	-1%	1%	-7%	.
Cc1cc(C)n(-c2ccc(NN=C(C#N)C#N)cc2)n1	10µM*	13%	-78%	?	7.3µM*	-13
CCN1C[C@@]2(COC)[C@H]3[C@@H](OC)[C@H]4C1[C@@]3([C@H](OC)C[C@@H]2O)[C@H]1C[C@@]2(O)[C@@H](OC(=O)c3ccccc3)[C@@H]1[C@@]4(OC(C)=O)[C@H](O)[C@@H]2OC	.	10%[21 µM]	.	.	.	.
Cc1[nH]c2ccc(OC(F)(F)F)cc2c1CCNCc1cccc([N+](=O)[O-])c1	?	.	i	?	13µM*	-95*
CCc1ccc(-n2c(=O)c3sc4ccccc4c3n(CC(=O)NC3CCCC3)c2=O)cc1	?	4%	-2%	1%	?	.
S=C1CN=C(c2ccccc2)c2cc(Cl)ccc2N1	?	7%	7%	11%	?	2
COc1ccc(NC(=O)N2CCCC3(CCN(C(=O)Oc4ccccc4)CC3)C2)cc1	-5%	.	.	.	-13%	.
CCCCCn1c(N)c(C(=O)NCCN2CCOCC2)c2nc3ccccc3nc21	?	6%	-72%	?	13µM*	-58*
Cc1ccc2c(c1)C1CN(C)CCC1N2C(=O)c1ccco1 (stereo not drawn)	-18%	4%	1%	0%	-8%	0
CCCCCCCCc1[se]c2ccccc2c1I	.	9%	.	.	.	.
CCOC(=O)[C@]12Cc3cc(OC)ccc3[C@H]1N(C1CCCCC1)C(=O)c1cc(OC)ccc12	2.6µM*	.	.	.	4.6µM*	-114*
COc1ccc(S(=O)(=O)N(C)C[C@H]2OCCCC[C@@H](C)Oc3ccc(N(C)C)cc3C(=O)N([C@H](C)CO)C[C@@H]2C)cc1	?	.	-11%	-6%	23µM*	-24
CCC(=Nc1ccccc1N)c1c(O)[nH]c(=O)[nH]c1=O	0%	.	-8%	-28%	8%	7
O=C1NCN(c2ccccc2)C12CCN(C(c1ccccc1OC(F)(F)F)c1nnnn1C1CCCC1)CC2 (stereo not drawn)	?	.	-14%	-26%	?	15
COc1ccc(C2/C=C\CN(C(=O)Oc3ccccc3)CC(=O)N2Cc2ccc(F)cc2)cc1 (stereo not drawn)	21µM*	10%	-31%	?	?	40
SMILES	DT40 TDP1 CPT	TDP1 block	HepG2 tox	TGFb inhibitor	TDP1 cell noCPT	IL1B secr inh
C[C@]12CC[C@@H]3[C@@H](CCC4=CC(=O)CC[C@@H]43)[C@@H]1CC[C@@H]2OC(=O)CCc1ccccc1	.	3%	.	.	.	.
COc1ccc(NC(=O)Nc2ccc3c(c2)C(=O)N([C@H](C)CO)C[C@H](C)[C@@H](CN(C)S(=O)(=O)c2ccc(OC)cc2)O3)cc1	?	3%	-10%	-24%	?	21
C[N+]1(C)[C@@H]2CC[C@H]1CC(OC(=O)C(c1ccccc1)c1ccccc1)C2 (stereo partly drawn)	?	.	3%	1%	?	2
CN(C)[C@@H]1C(=O)C(C(N)=O)=C(O)[C@@]2(O)C(=O)C3=C(O)c4c(O)ccc(Cl)c4[C@@](C)(O)[C@H]3C[C@@H]12	15µM*!	.	-38%	-1%	?	-4
CCCCn1c(-c2nonc2NC(=O)c2ccccc2Cl)nc2ccccc21	10µM*	.	-1%	-9%	23µM*	19
O=C(Nc1ccc2ccccc2c1)c1nn(C23CC4CC(CC(C4)C2)C3)cc1Br	18µM*	-5%	-6%	-3%	21µM*	-6
C(=C/c1ccccc1)/CN1CCN(CCOC(c2ccccc2)c2ccccc2)CC1	6.7µM*	20%[56.1 µM]	.	.	12µM*	.
O=C(Nc1ccc(Cl)cc1)Nc1nccs1	4.1µM*	0%	-22%	-13%	2.9µM*	13
COc1ccc(OC)c(C(O)C2CCCCN2)c1 (stereo not drawn)	6%	.	-9%	9%	-11%	-6
CN=C1CN=C(c2ccc[nH]2)c2cc(Cl)ccc2N1	0.079µM*	.	-19%	2%	0.11µM*	.
Cc1ccc2oc(=O)n(CCC(=O)Nc3ccc(N4CCOCC4)cc3)c2c1	-2%	4%	-3%	-23%	?	-7
CCOc1cc2c(cc1OCC)-n1cccc1C(c1cc(C)c(OC)cc1C)NC2 (stereo not drawn)	10µM*	.	-33%	?	7.3µM*	-16
O=c1[nH]c(=O)n(Cl)c(=O)n1Cl	15%	4%	.	.	8%	.
CC(C)OC(=O)C(O)(c1ccc(Cl)cc1)c1ccc(Cl)cc1	.	11%	.	.	.	.
CCCCn1c(O)c(C(CC)=Nc2ccc(OCC)cc2)c(=O)[nH]c1=O	18µM*	1%	20%	14%	21µM*	28
ClCCN(CCCl)c1ccc(C=NNc2ncccn2)cc1	4.6µM*	.	-30%	28%	5.2µM*	2
